From PubChem BioAssay AID1159580 (chemical genetic matrix, 2015)
Values joined by “and” are separate entries in the source; they are usually repeats but may differ in a detail not shown here. Equal entries are not always repeated. Screen size: about 5,500 compounds; about 2,000 (36%) were called active. About 18% were inconclusive and are not listed. Rule as the data show it: active = normalized growth mostly below about 0.91 (no sharp cut-off); inconclusive = no clear call, values can overlap the other calls; inactive = mostly above about 0.92. The list shows a part of the results.

Assay: chemical genetic growth profiling, strain panel (AID 1159580);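 also: tested at 20 µM; growth read once vehicle control cultures reached saturation at 30 °C; 1 = growth at the plate median or of vehicle wells; lower values mean less growth of the strain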
Conditions: S. cerevisiae deletion strains, growth OD

Measured: normalized growth

Cc1cc(N)c2ccccc2[n+]1CCCCCCCCCC[n+]1c(C)cc(N)c2ccccc21
active: locus YAL013W, strain DEP1, hits give low values 0.0603 | locus YAL021C, strain ccr4, hits give low values 0.0693 | locus YAL026C, strain drs2, hits give low values 0.0714 | locus YAL030W, strain snc1, hits give low values 0.0625 | locus YAL040C, strain CLN3, hits give low values 0.0761 | locus YBL061C, strain skt5, hits give low values 0.066 | locus YBR009C, strain hhf1, hits give low values 0.0696 | locus YBR021W, strain FUR4, hits give low values 0.0907 | locus YBR023C, strain chs3, hits give low values 0.0647 | locus YBR171W, strain sec66, hits give low values 0.0836 | locus YBR229C, strain ROT2, hits give low values 0.0499 | locus YBR231C, strain swc5, hits give low values 0.0655 | locus YBR279W, strain paf1, hits give low values 0.105 | locus YCL011C, strain gbp2, hits give low values 0.0611 | locus YCL016C, strain dcc1, hits give low values 0.0686 | locus YCL029C, strain bik1, hits give low values 0.0664 | locus YCL061C, strain MRC1 (second series), hits give low values 0.0482 | locus YCL061C, strain MRC1, hits give low values 0.0691 | locus YCL069W, strain vba3, hits give low values 0.0657 | locus YCR088W, strain abp1, hits give low values 0.0654 | locus YDL005C, strain med2, hits give low values 0.0789 | locus YDL035C, strain GPR1, hits give low values 0.0543 | locus YDL040C, strain nat1, hits give low values 0.0635 | locus YDL074C, strain BRE1, hits give low values 0.0853 | locus YDL101C, strain DUN1, hits give low values 0.0584 | locus YDL134C, strain PPH21, hits give low values 0.0503 | locus YDL185W, strain tfp1, hits give low values 0.0607 | locus YDL192W, strain arf1, hits give low values 0.0659 | locus YDR001C, strain nth1, hits give low values 0.0643 | locus YDR069C, strain doa4, hits give low values 0.0664 | locus YDR101C, strain arx1, hits give low values 0.0626 | locus YDR137W, strain rgp1, hits give low values 0.0886 | locus YDR150W, strain NUM1, hits give low values 0.0524 | locus YDR159W, strain sac3, hits give low values 0.0966 | locus YDR162C, strain NBP2, hits give low values 0.0484 | locus YDR195W, strain ref2 0.14 | locus YDR297W, strain sur2, hits give low values 0.0628 | locus YDR318W, strain mcm21, hits give low values 0.0702 | locus YDR334W, strain swr1, hits give low values 0.0697 | locus YDR335W, strain msn5, hits give low values 0.0637 | locus YDR363W, strain ESC2, hits give low values 0.0798 | locus YDR388W, hits give low values 0.0589 | locus YDR392W, strain spt3, hits give low values 0.104 | locus YDR502C, strain sam2, hits give low values 0.066 | locus YEL003W, strain gim4, hits give low values 0.0587 | locus YEL037C, strain rad23, hits give low values 0.06 | locus YEL061C, strain CIN8 (second series), hits give low values 0.066 | locus YEL061C, strain CIN8, hits give low values 0.0508 | locus YER002W, strain NOP16, hits give low values 0.0717 | locus YER015W, strain faa2, hits give low values 0.064 | locus YER016W, strain bim1, hits give low values 0.0649 | locus YER110C, hits give low values 0.0798 | locus YER111C, strain swi4, hits give low values 0.0774 | locus YER155C, strain BEM2 (second series), hits give low values 0.0923 | locus YER155C, strain BEM2, hits give low values 0.0729 | locus YER167W, strain BCK2, hits give low values 0.0524 | locus YFR010W, strain ubp6, hits give low values 0.0738 | locus YGL078C, strain dbp3, hits give low values 0.0809 | locus YGL086W, strain mad1, hits give low values 0.0599 | locus YGL167C, strain pmr1, hits give low values 0.0819 | locus YGL173C, strain kem1, hits give low values 0.0682 | locus YGL227W, strain vid30, hits give low values 0.0671 | locus YGL240W, strain doc1, hits give low values 0.0823 | locus YGL248W, strain PDE1, hits give low values 0.0477 | locus YGL253W, strain hxk2, hits give low values 0.0575 | locus YGR078C, strain PAC10, hits give low values 0.0515 and 0.0686 | locus YGR135W, strain pre9, hits give low values 0.0652 | locus YGR229C, strain SMI1, hits give low values 0.0559 | locus YGR252W, strain gcn5, hits give low values 0.156 | locus YHR013C, strain ard1, hits give low values 0.116 | locus YHR027C, strain rpn1, hits give low values 0.0661 | locus YHR030C, strain SLT2, hits give low values 0.0523 | locus YHR079C, strain IRE1 (second series), hits give low values 0.0634 | locus YHR094C, strain hxt1, hits give low values 0.0669 | locus YHR129C, strain ARP1, hits give low values 0.087 | locus YHR142W, strain chs7, hits give low values 0.0778 | locus YHR200W, strain rpn10, hits give low values 0.0666 | locus YIL066C, strain RNR3, hits give low values 0.0524 | locus YIL073C, strain SPO22, hits give low values 0.118 | locus YIL125W, strain kgd1, hits give low values 0.0847 | locus YIR030C, strain dcg1, hits give low values 0.0641 | locus YJL092W, strain hpr5, hits give low values 0.062 | locus YJL095W, strain BCK1 (second series), hits give low values 0.0654 | locus YJL095W, strain BCK1, hits give low values 0.0618 | locus YJL115W, strain asf1, hits give low values 0.0762 | locus YJL129C, strain trk1, hits give low values 0.0876 | locus YJL134W, strain LCB3, hits give low values 0.0487 | locus YJL154C, strain vps35, hits give low values 0.0637 | locus YJL164C, strain tpk1, hits give low values 0.0693 | locus YJL166W, strain qcr8, hits give low values 0.0646 | locus YJL168C, strain set2, hits give low values 0.064 | locus YJL187C, strain SWE1 (second series), hits give low values 0.0504
